Data published in paper PMC5540273 (PLoS ONE, 2017).

Experiments:
Conditions in all cases: concentration: 1 μM, replicates: in singlicate; n = 1
[1] = test system: RPS6KA4(Kin.Dom.1-N-terminal)
[2] = test system: RPS6KA4(Kin.Dom.2-C-terminal)
[3] = test system: RPS6KA5(Kin.Dom.1-N-terminal)
[4] = test system: RPS6KA5(Kin.Dom.2-C-terminal)
[5] = test system: T1, RSK1(Kin.Dom.1-N-terminal)
T1 construct: gene RPS6KA1

[6] = test system: T2, RSK1(Kin.Dom.2-C-terminal)
T2 construct: gene RPS6KA1

[7] = test system: T3, RSK2(Kin.Dom.1-N-terminal)
T3 construct: gene RPS6KA3

[8] = test system: T4, RSK2(Kin.Dom.2-C-terminal)
T4 construct: gene RPS6KA3

[9] = test system: T5, RSK3(Kin.Dom.1-N-terminal)
T5 construct: gene RPS6KA2

[10] = test system: T6, RSK3(Kin.Dom.2-C-terminal)
T6 construct: gene RPS6KA2

[11] = test system: T7, RSK4(Kin.Dom.1-N-terminal)
T7 construct: gene RPS6KA6

[12] = test system: T8, RSK4(Kin.Dom.2-C-terminal)
T8 construct: gene RPS6KA6

S6K1 = test system: S6K1
SBK1 = test system: SBK1
SGK2 = test system: SGK2
SGK3 = test system: SGK3
SGK = test system: SGK
SIK2 = test system: SIK2
SIK = test system: SIK
SLK = test system: SLK
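Note: KINOMEscan kinase panel screen.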

SMILES	%Inh [1]	%Inh [2]	%Inh [3]	%Inh [4]	%Inh [5]	%Inh [6]	%Inh [7]	%Inh [8]	%Inh [9]	%Inh [10]	%Inh [11]	%Inh [12]	%Inh (S6K1)	%Inh (SBK1)	%Inh (SGK2)	%Inh (SGK3)	%Inh (SGK)	%Inh (SIK2)	%Inh (SIK)	%Inh (SLK)
COc1cc(Nc2ccnc3cc(-c4ccncc4)ccc23)cc(OC)c1OC.Cl [GW494610]	8%	0%	22%	0%	0%	0%	5%	20%	1%	0%	19%	0%	17%	100%	5%	2%	19%	74%	91.5%	49%
N#CC1(c2cccc(C(=O)Nc3cccc(Oc4ccc5nc(NC(=O)C6CC6)sc5n4)c3)c2)CC1	0%	2%	0%	0%	0%	25%	15%	1%	25%	21%	11%	10%	0%	0%	0%	0%	0%	0%	31%	39%
COc1cccc2c(-c3ccncc3)c(-c3ccc(F)cc3)nn12 [GW468513]	4%	0%	23%	0%	0%	48%	0%	20%	3%	0%	23%	86%	3%	0%	0%	9%	0%	0%	0%	23%
Cc1cccc(Nc2nc(N[C@H]3CCCC[C@H]3N)ncc2C(N)=O)c1.Cl [GSK986310]	32%	0%	22%	0%	46%	20%	53%	28%	23%	12%	12%	30%	16%	71%	4%	0%	0%	26%	53%	72%
Cc1ccc(C)c(NC(=O)Nc2ccc(C)c(-c3ccc(C(=O)Nc4ccncc4)cc3)c2)c1 [GSK1398473]	37%	0%	4%	14%	0%	0%	37%	18%	27%	3%	0%	18%	3%	14%	0%	8%	0%	0%	3%	17%
CN(C)CCNS(=O)(=O)c1ccc(-c2ccnc3[nH]ccc23)cc1 [GSK977620]	30%	73%	44%	68%	30%	31%	60%	9%	32%	21%	25%	22%	32%	47%	0%	32%	4%	11%	14%	71%
Cc1cc(-c2c(-c3ccc(F)cc3)ncn2CCCN2CCOCC2)nc(N)n1 [SB-222517]	18%	0%	23%	4%	30%	49%	34%	0%	9%	21%	20%	0%	11%	18%	0%	3%	0%	2%	0%	18%
COc1cc(Nc2nccc(N3CCC(NC(=O)Nc4ccc5c(c4)OCO5)C3)n2)cc(OC)c1OC (stereo not drawn) [GSK1379766]	0%	0%	1%	18%	22%	2%	5%	0%	10%	5%	0%	14%	17%	10%	0%	11%	0%	0%	8%	36%
O=C1NC(=O)C(c2ccccc2Cl)=C1Nc1cccc(Cl)c1 [SB-342409]	16%	0%	2%	0%	75%	9%	19%	31%	100%	0%	0%	9%	7%	8%	0%	5%	0%	0%	5%	96.5%
N#Cc1cnc2cc(-c3cnc(CNCCN4CCOCC4)s3)ccc2c1Nc1ccc(Oc2ccccc2)cc1 [GW664114]	41%	0%	76%	28%	91.7%	32%	79%	1%	78%	16%	11%	14%	61%	1%	0%	4%	1%	16%	45%	67%
CN(c1ccc(NC(=O)N2CCN(CCCN3CCOCC3)CC2)cc1)c1ccnc(Nc2ccc(CS(C)(=O)=O)cc2)n1.Cl [GW830899]	31%	0%	0%	0%	2%	1%	0%	1%	0%	0%	0%	0%	0%	0%	0%	0%	0%	9%	8%	47%
Cc1ccc(O)cc1Nc1ccnc2ccc(C(C)(C)C)cc12 [GW856805]	4%	9%	2%	8%	30%	0%	39%	32%	16%	0%	31%	1%	13%	53%	13%	1%	25%	0%	42%	12%
CCn1c(-c2nonc2N)nc2c(-c3ccccc3)ncc(OCCCN)c21.O=C(O)C(F)(F)F.O=C(O)C(F)(F)F [GSK260205]	0%	0%	31%	8%	19%	50%	80%	0%	99.7%	1%	67%	90.3%	44%	9%	0%	71%	1%	36%	11%	99.1%
Nc1cccc(-c2ccc3c(N)n[nH]c3c2)c1 [GSK2193613]	12%	8%	35%	0%	13%	1%	1%	6%	7%	8%	0%	25%	0%	8%	0%	34%	33%	0%	0%	2%
Cl.N#CCc1ccc(Nc2nccc(Nc3ccc(Oc4ccccc4)cc3)n2)cc1 [GW639905]	0%	0%	0%	0%	1%	0%	0%	16%	4%	0%	0%	0%	0%	13%	0%	90.1%	0%	0%	0%	0%
CN(c1ccc(F)c(NC(=O)c2cccc(OC(C)(C)C#N)c2Cl)c1)c1ccc2nc(NC(=O)C3CC3)sc2n1	0%	0%	11%	6%	0%	1%	0%	59%	0%	0%	4%	0%	1%	18%	0%	2%	0%	39%	97%	14%
Cc1ccc(Nc2ccnc(Nc3ccc(C)c(F)c3)n2)cc1O.Cl [GW582868]	0%	0%	0%	21%	0%	0%	0%	0%	9%	0%	0%	0%	0%	6%	0%	0%	1%	100%	0%	41%

SMILES	%Inh [1]	%Inh [2]	%Inh [3]	%Inh [4]	%Inh [5]	%Inh [6]	%Inh [7]	%Inh [8]	%Inh [9]	%Inh [10]	%Inh [11]	%Inh [12]	%Inh (S6K1)	%Inh (SBK1)	%Inh (SGK2)	%Inh (SGK3)	%Inh (SGK)	%Inh (SIK2)	%Inh (SIK)	%Inh (SLK)
Cc1ccc(-c2ccc3occ(-c4ccc(S(C)=O)cc4)c3c2)nn1 (stereo not drawn)	1%	0%	22%	0%	0%	0%	0%	9%	0%	0%	0%	0%	5%	0%	0%	0%	0%	7%	0%	12%
Fc1cc(Cl)ccc1Nc1ccnc2cc(-c3ccc(CN4CCSCC4)o3)ccc12 [GW560106]	18%	0%	23%	0%	0%	25%	0%	48%	0%	6%	0%	87%	0%	0%	0%	0%	0%	81%	97.2%	65%
O=C(O)C(F)(F)F.O=c1[nH]ccc2nc(N[C@@H]3CCNC3)nc(Nc3ccc4c(c3)S(=O)(=O)CC4)c12 [GSK2181306]	91.8%	100%	62%	95.4%	97.8%	78%	97.6%	31%	91.3%	87%	97.8%	59%	92.7%	90.1%	91.7%	98.6%	97.2%	73%	18%	99.7%
CN(c1ccc2c(c1)nc(NCc1ccccc1)n2C)c1ccnc(Nc2ccc(CS(C)(=O)=O)cc2)n1.Cl [GW811603]	7%	0%	0%	0%	2%	0%	0%	24%	0%	23%	0%	0%	0%	0%	24%	0%	13%	10%	9%	38%
O=C(Nc1n[nH]c2nc(-c3cccc(O)c3)ccc12)C1CC1 [SB-711805]	0%	51%	0%	0%	0%	0%	30%	0%	0%	0%	52%	14%	0%	4%	14%	13%	28%	0%	0%	48%
O=C(Nc1n[nH]c2cc(-c3cccs3)ccc12)C1CC1 [SB-731284]	0%	11%	0%	0%	8%	0%	41%	0%	0%	0%	39%	13%	61%	13%	0%	37%	18%	0%	0%	0%
O=C(O)C(F)(F)F.O=c1[nH]ccc2nc(N[C@@H]3CCNC3)nc(Nc3cc(Cl)cc(Cl)c3)c12 [GSK2188764]	94.6%	99.9%	65%	86%	96.7%	64%	98.3%	30%	94.8%	55%	96.3%	32%	94.3%	91.5%	96.4%	99.5%	99.9%	54%	1%	98.9%
c1ccc(Oc2ccc(Nc3ccnc4cc(-c5ccc(CN6CCCCC6)o5)ccc34)cc2)nc1 [GW567143]	13%	0%	0%	0%	22%	0%	0%	20%	3%	0%	0%	1%	6%	25%	6%	0%	0%	70%	97.4%	36%
O=C(Nc1c(F)cccc1F)c1cc(C(=O)c2ccccc2F)c[nH]1 [GSK1326180]	8%	0%	4%	0%	5%	0%	1%	24%	0%	10%	1%	0%	0%	52%	18%	5%	11%	0%	0%	0%
COc1cccc(NC(=O)NCCNc2ccnc(Nc3ccc(F)cc3)n2)c1 [GSK1379879]	0%	0%	0%	34%	18%	0%	3%	0%	3%	0%	0%	0%	0%	40%	12%	2%	3%	4%	0%	7%
Cn1cc(-c2cnc(N)c3c(-c4ccc5c(c4)CCN5C(=O)Cc4ccccc4)csc23)cn1 [GSK2593074]	1%	38%	0%	2%	9%	42%	0%	9%	0%	7%	0%	18%	16%	0%	6%	0%	21%	9%	42%	69%
COC(=O)Nc1nc2ccc(Oc3ccc(CC(=O)Nc4cc(C(F)(F)F)ccc4F)cc3)cc2[nH]1 [GW680903]	0%	0%	1%	0%	65%	4%	0%	5%	4%	0%	0%	9%	9%	10%	4%	0%	0%	0%	0%	2%
CC(C)c1nc(-c2cccc(NS(=O)(=O)c3c(F)cccc3F)c2)c(-c2ccnc(Nc3ccc(N4CCOCC4)nc3)n2)s1.Cl [GSK1723980]	0%	0%	0%	0%	83%	1%	15%	0%	27%	0%	0%	19%	29%	20%	0%	15%	34%	90.8%	99.4%	73%
CCn1cnc2c(NCc3ccccc3)ncnc21 [SKF-96418]	13%	0%	11%	0%	0%	0%	30%	0%	0%	0%	9%	0%	17%	0%	2%	3%	2%	0%	0%	0%
COc1cccc(-c2nc(-c3ccccc3)[nH]c2-c2ccncc2)c1 [SB-610250]	2%	0%	7%	41%	19%	7%	12%	26%	11%	0%	0%	63%	19%	9%	40%	0%	31%	0%	1%	6%
Nc1ncc(-c2ccc3nccc(-c4ccncc4)c3c2)cc1S(=O)(=O)N1CCCCC1 [GSK1693850]	0%	0%	9%	17%	0%	37%	0%	0%	17%	24%	8%	50%	7%	14%	0%	17%	0%	0%	0%	69%
